# Test results reported in PubChem BioAssay (EPA / NIEHS).
# Inconclusive results are not listed. Calls of active or inactive are those of the source. How the source made its calls, unless noted: active means hit-call score of the fitted dose curve at least 0.9, where 1 is the maximum; inactive means score below 0.9.
# Legend:
# [1] = CCTE_Shafer_MEA_dev_burst_rate: CCTE's Neural Network Formation Assay for Burst Rate, Shafer Lab (AID 2284042);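 on AC50: potency for loss of burst rate below DMSO control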
# How it was run: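 Rat primary cortical cultures on PEI/laminin MEA; compound from plating, re-dosed at DIV 5, 9 media change. Single-electrode bursts/recording length, well mean of active electrodes; AUC over DIV 5–12 recordings; loss-of-signal vs DMSO.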
# [2] = CCTE_Shafer_MEA_dev_bursting_electrodes_number: CCTE's Neural Network Formation Assay for Number of Bursting Electrodes, Shafer Lab (AID 2284043; active means hit-call score of the fitted dose curve at least 0.9, where 1 is the maximum;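 on AC50: potency is for loss of bursting electrodes relative to DMSO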)
# How it was run: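 Primary rat cortical neurons plated on 16-electrode MEA wells, exposed from day 0 with compound renewed at DIV 5 and 9. Electrodes bursting ≥1 burst per 2 min counted on days 5, 7, 9 and 12; trapezoidal AUC across days, fitted for loss versus DMSO.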
# [3] = CCTE_Shafer_MEA_dev_per_burst_interspike_interval: CCTE's Neural Network Formation Assay for Burst Interspike Interval, Shafer Lab (AID 2284044);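 further: mean spike spacing inside bursts as AUC over recordings on days 5 7 9 12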;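 on AC50: potency for a decrease of within-burst interspike interval below DMSO level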
# How it was run: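 Spontaneous activity of maturing rat cortical networks is recorded on DIV 5, 7, 9 and 12 under chronic compound exposure beginning at plating. Endpoint: burst interspike interval well-mean, collapsed into trapezoidal AUC and fitted in the negative direction relative to DMSO.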
# [4] = CCTE_Shafer_MEA_dev_burst_duration_mean: CCTE's Neural Network Formation Assay for Mean Burst Duration, Shafer Lab (AID 2284045);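 on AC50: curve fitted for loss meaning shorter burst duration than DMSO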
# How it was run: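 Primary rat cortical neurons on 48-well 16-electrode MEA plates, exposed from day 0 with renewal at DIV 5 and 9; spontaneous activity recorded on days 5, 7, 9, 12. Well-mean burst duration across bursting electrodes, collapsed as trapezoidal AUC; DMSO baseline.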
# [5] = CCTE_Shafer_MEA_dev_interburst_interval_mean: CCTE's Neural Network Formation Assay for Mean Interburst Interval, Shafer Lab (AID 2284046);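 further: well-mean interburst interval of bursting electrodes as AUC over four recording days; curve fitted for decrease in interburst interval relative to DMSO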
# How it was run: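 Rat cortical neurons, 1.5 x 10^5 cells/well, 48-well MEA; compound from day 0 through DIV 12, media and treatment renewed DIV 5/9. Recordings DIV 5, 7, 9, 12; well-mean interburst interval → trapezoidal AUC, loss direction vs DMSO.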
# [6] = CCTE_Shafer_MEA_dev_inter_network_spike_interval_mean: CCTE's Neural Network Formation Assay for Mean Inter-network Spike Interval, Shafer Lab (AID 2284047)
# How it was run: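 Primary rat cortical neurons on PEI-coated 48-well MEAs (16 electrodes/well) were exposed from plating day 0 to DIV 12, with dosing renewed at DIV 5 and 9. Recordings at DIV 5, 7, 9, 12 were collapsed by trapezoidal AUC, loss-of-signal fit vs DMSO.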
# [7] = CCTE_Shafer_MEA_dev_network_spike_number: CCTE's Neural Network Formation Assay for Number of Network Spikes, Shafer Lab (AID 2284048);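 on AC50: fit as a loss of signal meaning fewer network spikes than DMSO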
# How it was run: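 Primary rat cortical neurons on PEI/laminin 48-well MEA plates, dosed from plating day 0 for 12 days, renewed at DIV 5 and 9. Network spike counts recorded DIV 5, 7, 9, 12, collapsed as trapezoidal AUC; DMSO baseline.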
# [8] = CCTE_Shafer_MEA_dev_network_spike_peak: CCTE's Neural Network Formation Assay for Mean Number of Electrodes in Network Spike, Shafer Lab (AID 2284049);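 on AC50: fitted for loss of signal meaning fewer electrodes in network spikes than DMSO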
# How it was run: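 Network-spike peak electrode count from recordings on days 5, 7, 9 and 12 was combined as trapezoidal area under the curve. Rat cortical cultures were treated continuously from plating, with compound renewed at each feed (DIV 5, 9); fits versus DMSO.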
# [9] = test system: DIO2 (gene 1734); experiment: CCTE_GLTED_hDIO2: CCTE's human Deiodinase 2 (DIO2) Inhibition Assay, Great Lakes Toxicology and Ecology Division (GLTED) Lab (AID 2284050; active means hit-call score of the fitted dose curve at least 0.9, where 1 is the maximum)
# How it was run: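 hDIO2 enzyme + test chem, 3 h → free iodide from substrate; step 2: Sandell-Kolthoff (Ce IV reduction by As, iodide-catalysed), spectrophotometric read. Triplicate plates; DMSO = baseline.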
# [10] = CCTE_Shafer_MEA_dev_spike_duration_mean: CCTE's Neural Network Formation Assay for Mean Spike Duration, Shafer Lab (AID 2284051);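 further: mean network spike duration pooled as area under curve over DIV 5 to 12 recordings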;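 on AC50: potency for a decrease in mean network spike duration versus DMSO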
# How it was run: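 Rat cortical primary cultures, 48-well MEA (16 electrodes/well); compound from plating, renewed DIV 5, 9. Network spike duration (AxIS adaptive detector) recorded DIV 5/7/9/12, combined as trapezoidal AUC; loss direction vs DMSO.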
smiles,measurement,setting,value
O=C(O)C(F)(F)C(F)(F)C(F)(F)C(F)(F)C(F)(F)C(F)(F)C(F)(F)C(F)(F)Cl,outcome,[1],inactive
same,outcome,[2],inactive
same,outcome,[3],inactive
same,outcome,[4],inactive
same,outcome,[5],inactive
same,outcome,[6],inactive
same,outcome,[7],inactive
same,outcome,[8],inactive
same,AC50,[9],100 µM (active)
same,outcome,[10],inactive
C=CC(=O)OCC(F)(F)C(F)(F)C(F)(F)C(F)(F)COC(=O)C=C,AC50,[1],4.18 µM (active)
same,AC50,[2],2.08 µM (active)
same,AC50,[3],4.18 µM (active)
same,AC50,[4],2.87 µM (active)
same,AC50,[5],4.2 µM (active)
same,outcome,[6],inactive
same,AC50,[7],2.28 µM (active)
same,AC50,[8],4.19 µM (active)
same,AC50,[9],12.8 µM (active)
same,AC50,[10],7.64 µM (active)
O=C(O)C(F)(F)C(F)(F)C(F)(F)C(F)(F)C(F)(F)C(F)(F)C(F)(F)C(F)(F)C(F)(F)C(F)F,outcome,[1],inactive
same,outcome,[3],inactive
same,outcome,[4],inactive
same,outcome,[5],inactive
same,outcome,[6],inactive
same,outcome,[7],inactive
same,outcome,[8],inactive
same,AC50,[9],59.3 µM (active)
same,outcome,[10],inactive
OCC(F)(F)C(F)(F)C(F)(F)C(F)F,outcome,[1],inactive
same,outcome,[3],inactive
same,outcome,[4],inactive
same,outcome,[5],inactive
same,outcome,[6],inactive
same,outcome,[7],inactive
same,outcome,[8],inactive
same,outcome,[10],inactive
c1ccc(B(c2ccccc2)c2ccccc2)cc1,AC50,[9],57.7 µM (active)
O=C(O)C(F)(F)C(F)(F)C(F)(F)C(F)(F)C(F)(F)C(F)(F)C(F)(F)C(F)(F)C(F)(F)C(F)(F)C(F)(F)C(F)(F)F,AC50,[9],74.9 µM (active)
CCN(Cc1cccc(S(=O)(=O)O)c1)c1ccc(C(=C2C=CC(=[N+](CC)Cc3cccc(S(=O)(=O)O)c3)C=C2)c2ccc(O)cc2S(=O)(=O)[O-])cc1,AC50,[9],48.5 µM (active)
CC(Cc1ccc(O)c(O)c1)C(C)Cc1ccc(O)c(O)c1 (configuration not stated),AC50,[9],19.3 µM (active)
OCCCC(F)(F)C(F)(F)C(F)(F)F,outcome,[1],inactive
same,outcome,[3],inactive
same,outcome,[4],inactive
same,outcome,[5],inactive
same,outcome,[6],inactive
same,outcome,[7],inactive
same,outcome,[8],inactive
same,outcome,[10],inactive
NC(=O)C(F)(F)C(F)(F)C(F)(F)C(F)(F)F,outcome,[1],inactive
same,outcome,[3],inactive
same,outcome,[4],inactive
same,outcome,[5],inactive
same,outcome,[6],inactive
same,outcome,[7],inactive
same,outcome,[8],inactive
same,outcome,[10],inactive
O=C(Cl)C(F)(F)C(F)(F)C(F)(F)C(F)(F)C(F)(F)C(F)(F)C(F)(F)C(F)(F)F,AC50,[9],69.4 µM (active)
COC(=O)CCC(F)(F)C(F)(F)C(F)(F)C(F)(F)F,outcome,[1],inactive
same,outcome,[3],inactive
same,outcome,[4],inactive
same,outcome,[5],inactive
same,outcome,[6],inactive
same,outcome,[7],inactive
same,outcome,[8],inactive
same,outcome,[10],inactive
O=P(O)(O)OCCC(F)(F)C(F)(F)C(F)(F)C(F)(F)C(F)(F)C(F)(F)F,outcome,[1],inactive
same,AC50,[2],0.1 µM (active)
same,outcome,[3],inactive
same,outcome,[4],inactive
same,outcome,[5],inactive
same,outcome,[6],inactive
same,outcome,[7],inactive
same,outcome,[8],inactive
same,outcome,[10],inactive
FC(F)(F)C(F)(F)CNCC(F)(F)C(F)(F)F,outcome,[1],inactive
same,outcome,[2],inactive
same,outcome,[3],inactive
same,outcome,[4],inactive
same,outcome,[5],inactive
same,outcome,[6],inactive
same,outcome,[7],inactive
same,outcome,[8],inactive
same,outcome,[10],inactive
CC(C)(C)C(=O)CC(=O)C(F)(F)C(F)(F)C(F)(F)F,outcome,[1],inactive
same,AC50,[2],15 µM (active)
same,outcome,[3],inactive
same,outcome,[4],inactive
same,outcome,[5],inactive
same,outcome,[6],inactive
same,outcome,[7],inactive
same,AC50,[8],23.7 µM (active)
same,AC50,[10],26 µM (active)
O=C(O)C(F)(F)C(F)(F)C(F)F,outcome,[1],inactive
same,outcome,[2],inactive
same,outcome,[3],inactive
same,outcome,[4],inactive
same,outcome,[5],inactive
same,outcome,[6],inactive
same,outcome,[7],inactive
same,outcome,[8],inactive
same,outcome,[10],inactive
